# From publication PMC7862700, “An all-to-all approach to the identification of sequence-specific readers for epigenetic DNA modifications on cytosine”
# Legend:
# Test in all cases: DAPPL (digital affinity profiling via proximity ligation, sequencing); 10 mM Tris-HCl pH 7.5, 50 mM NaCl, 1 mM DTT, 4% glycerol, room temperature, 30 min; GST-TFs on glutathione beads, 16-mer random dsDNA library, 0.1% formaldehyde crosslink after washing; high values mean tight binding
# Settings in all cases: protein: recombinant; tags: N-terminal GST; dsDNA, one strand shown
# [1] = target: T1, ERF (Homo sapiens, UniProt P50548 1-548)
# T1 sequence: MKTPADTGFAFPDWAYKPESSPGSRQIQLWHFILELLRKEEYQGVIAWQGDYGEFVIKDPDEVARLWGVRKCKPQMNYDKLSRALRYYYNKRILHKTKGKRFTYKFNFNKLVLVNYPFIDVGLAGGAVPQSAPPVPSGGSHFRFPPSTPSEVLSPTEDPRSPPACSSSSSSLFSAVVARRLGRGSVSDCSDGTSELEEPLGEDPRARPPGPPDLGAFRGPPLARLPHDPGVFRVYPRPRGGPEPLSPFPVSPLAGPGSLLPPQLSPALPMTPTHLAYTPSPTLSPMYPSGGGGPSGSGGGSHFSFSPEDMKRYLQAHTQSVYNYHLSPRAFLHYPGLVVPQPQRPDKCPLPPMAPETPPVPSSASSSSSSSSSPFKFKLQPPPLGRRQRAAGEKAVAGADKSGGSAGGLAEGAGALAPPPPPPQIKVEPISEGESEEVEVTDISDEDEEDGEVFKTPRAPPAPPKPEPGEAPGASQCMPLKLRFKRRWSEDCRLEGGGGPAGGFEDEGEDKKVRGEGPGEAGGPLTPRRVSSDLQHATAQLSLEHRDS
# In short: (§1)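 Binding signal is each hexamer's read frequency for a factor divided by its frequency in the tag-only sample. The factors were GST-fused human transcription factors from yeast, captured on glutathione beads, DNA-barcoded and pooled with that sample. Pools were incubated with 200 nmole of a random double-stranded 16-mer DNA library in Tris/NaCl/DTT/glycerol buffer at room temperature for 30 min, then washed, crosslinked with 0.1% formaldehyde, proximity-ligated with BsaI/T4 ligase (1 h, 37 °C), PCR-amplified and sequenced on an Illumina NextSeq500.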
# [2] = target: T2, ETV3L (Homo sapiens, UniProt Q6ZN32 1-361)
# T2 sequence: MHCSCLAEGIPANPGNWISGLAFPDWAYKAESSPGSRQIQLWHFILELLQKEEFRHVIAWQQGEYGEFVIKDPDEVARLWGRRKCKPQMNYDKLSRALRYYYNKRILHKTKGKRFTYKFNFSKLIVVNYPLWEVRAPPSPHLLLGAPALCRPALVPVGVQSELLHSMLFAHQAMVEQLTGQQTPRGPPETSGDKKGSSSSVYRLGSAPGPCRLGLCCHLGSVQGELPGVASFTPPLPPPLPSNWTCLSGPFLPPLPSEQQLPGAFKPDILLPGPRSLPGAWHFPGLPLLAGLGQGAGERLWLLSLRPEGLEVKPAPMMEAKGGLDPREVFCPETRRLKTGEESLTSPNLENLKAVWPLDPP
# In short: as §1
# [3] = target: T3, ETS2 (Homo sapiens, UniProt P15036 1-469)
# T3 sequence: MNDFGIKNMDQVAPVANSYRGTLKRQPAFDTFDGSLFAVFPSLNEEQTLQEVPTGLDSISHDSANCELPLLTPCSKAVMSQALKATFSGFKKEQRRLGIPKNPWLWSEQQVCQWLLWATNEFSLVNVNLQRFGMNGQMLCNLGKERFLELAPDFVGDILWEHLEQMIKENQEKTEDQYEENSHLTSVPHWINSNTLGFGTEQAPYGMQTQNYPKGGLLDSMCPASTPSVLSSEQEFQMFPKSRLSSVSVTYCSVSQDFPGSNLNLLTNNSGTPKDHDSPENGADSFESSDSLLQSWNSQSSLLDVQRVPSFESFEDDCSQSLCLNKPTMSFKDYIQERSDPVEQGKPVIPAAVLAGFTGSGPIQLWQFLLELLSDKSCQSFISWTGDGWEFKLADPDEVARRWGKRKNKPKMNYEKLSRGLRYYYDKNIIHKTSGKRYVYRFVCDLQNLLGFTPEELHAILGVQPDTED
# In short: as §1
# [4] = target: T4, SPDEF (Homo sapiens, UniProt O95238 1-335)
# T4 sequence: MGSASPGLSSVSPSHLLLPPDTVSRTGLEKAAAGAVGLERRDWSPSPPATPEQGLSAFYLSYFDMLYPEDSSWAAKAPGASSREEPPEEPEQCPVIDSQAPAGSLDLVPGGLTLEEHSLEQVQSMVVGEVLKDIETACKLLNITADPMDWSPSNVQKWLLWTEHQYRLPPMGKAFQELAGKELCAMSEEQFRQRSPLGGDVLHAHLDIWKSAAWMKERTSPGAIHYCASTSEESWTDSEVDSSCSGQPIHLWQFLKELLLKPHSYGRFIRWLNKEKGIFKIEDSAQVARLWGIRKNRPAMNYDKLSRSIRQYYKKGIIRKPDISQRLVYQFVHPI
# In short: as §1
# [5] = target: T5, ETV7 (Homo sapiens, UniProt Q9Y603 1-341)
# T5 sequence: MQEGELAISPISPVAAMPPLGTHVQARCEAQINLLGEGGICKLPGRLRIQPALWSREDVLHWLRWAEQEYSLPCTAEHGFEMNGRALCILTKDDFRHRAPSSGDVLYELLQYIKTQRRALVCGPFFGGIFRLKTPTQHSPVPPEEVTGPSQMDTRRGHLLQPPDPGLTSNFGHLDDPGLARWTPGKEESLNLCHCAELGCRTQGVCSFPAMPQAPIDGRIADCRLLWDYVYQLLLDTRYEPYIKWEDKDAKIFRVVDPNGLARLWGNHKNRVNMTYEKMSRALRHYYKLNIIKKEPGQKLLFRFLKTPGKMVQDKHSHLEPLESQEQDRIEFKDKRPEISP
# In short: as §1
# [6] = target: T6, ELF5 (Homo sapiens, UniProt Q9UKW6-2 1-255)
# T6 sequence: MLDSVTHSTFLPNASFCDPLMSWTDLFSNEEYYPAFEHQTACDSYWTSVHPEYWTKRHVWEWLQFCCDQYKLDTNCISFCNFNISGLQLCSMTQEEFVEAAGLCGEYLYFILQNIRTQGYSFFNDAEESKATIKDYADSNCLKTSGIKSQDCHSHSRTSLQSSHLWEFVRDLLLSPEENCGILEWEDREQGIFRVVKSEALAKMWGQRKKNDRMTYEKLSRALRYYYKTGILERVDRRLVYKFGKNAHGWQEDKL
# In short: as §1
# [7] = target: T7, ETV3 (Homo sapiens, UniProt P41162-2 1-143)
# T7 sequence: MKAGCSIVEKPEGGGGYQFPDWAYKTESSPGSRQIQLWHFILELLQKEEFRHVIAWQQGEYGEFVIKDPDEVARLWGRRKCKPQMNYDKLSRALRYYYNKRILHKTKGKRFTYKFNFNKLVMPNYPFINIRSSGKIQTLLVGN
# In short: as §1
# [8] = target: ETV6 (Homo sapiens, UniProt P41212 1-452)
# In short: as §1
# ETV6, sequence (P41212 whole entry): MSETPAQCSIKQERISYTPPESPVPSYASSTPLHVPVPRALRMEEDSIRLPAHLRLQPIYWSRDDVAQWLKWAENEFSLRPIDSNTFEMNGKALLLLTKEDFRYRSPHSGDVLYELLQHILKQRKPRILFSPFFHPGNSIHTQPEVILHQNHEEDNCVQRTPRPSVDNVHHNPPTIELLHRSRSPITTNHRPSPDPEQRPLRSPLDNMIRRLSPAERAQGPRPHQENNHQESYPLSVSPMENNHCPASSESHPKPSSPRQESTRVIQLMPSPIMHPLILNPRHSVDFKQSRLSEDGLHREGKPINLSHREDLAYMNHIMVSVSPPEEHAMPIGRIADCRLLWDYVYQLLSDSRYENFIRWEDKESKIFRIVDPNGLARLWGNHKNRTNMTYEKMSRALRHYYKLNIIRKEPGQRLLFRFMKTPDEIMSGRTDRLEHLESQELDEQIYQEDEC
Sequence,binding signal [1],binding signal [2],binding signal [3],binding signal [4],binding signal [5],binding signal [6],binding signal [7],binding signal [8]
ATTTTC,"1.38 fold enrichment (6-mer frequency, TF over GST control)","1.42 fold enrichment (6-mer frequency, TF over GST control)","1.43 fold enrichment (6-mer frequency, TF over GST control)","1.34 fold enrichment (6-mer frequency, TF over GST control)","1.39 fold enrichment (6-mer frequency, TF over GST control)","1.61 fold enrichment (6-mer frequency, TF over GST control)","1.42 fold enrichment (6-mer frequency, TF over GST control)","1.43 fold enrichment (6-mer frequency, TF over GST control)"
ACAGGA,"1.03 fold enrichment (6-mer frequency, TF over GST control)","1.11 fold enrichment (6-mer frequency, TF over GST control)","1.16 fold enrichment (6-mer frequency, TF over GST control)","1.37 fold enrichment (6-mer frequency, TF over GST control)","1.11 fold enrichment (6-mer frequency, TF over GST control)","1.28 fold enrichment (6-mer frequency, TF over GST control)","1.15 fold enrichment (6-mer frequency, TF over GST control)","1.19 fold enrichment (6-mer frequency, TF over GST control)"
CATGGT,"1.24 fold enrichment (6-mer frequency, TF over GST control)","1.27 fold enrichment (6-mer frequency, TF over GST control)","1.25 fold enrichment (6-mer frequency, TF over GST control)","1.13 fold enrichment (6-mer frequency, TF over GST control)","1.16 fold enrichment (6-mer frequency, TF over GST control)","1.16 fold enrichment (6-mer frequency, TF over GST control)","1.25 fold enrichment (6-mer frequency, TF over GST control)","1.2 fold enrichment (6-mer frequency, TF over GST control)"
GGAAAC,"1.19 fold enrichment (6-mer frequency, TF over GST control)","1.32 fold enrichment (6-mer frequency, TF over GST control)","1.3 fold enrichment (6-mer frequency, TF over GST control)","1.29 fold enrichment (6-mer frequency, TF over GST control)","1.34 fold enrichment (6-mer frequency, TF over GST control)","1.7 fold enrichment (6-mer frequency, TF over GST control)","1.42 fold enrichment (6-mer frequency, TF over GST control)","1.66 fold enrichment (6-mer frequency, TF over GST control)"
TGGCAC,"1.21 fold enrichment (6-mer frequency, TF over GST control)","1.2 fold enrichment (6-mer frequency, TF over GST control)","1.14 fold enrichment (6-mer frequency, TF over GST control)","1.12 fold enrichment (6-mer frequency, TF over GST control)","1.18 fold enrichment (6-mer frequency, TF over GST control)","1.05 fold enrichment (6-mer frequency, TF over GST control)","1.19 fold enrichment (6-mer frequency, TF over GST control)","1.16 fold enrichment (6-mer frequency, TF over GST control)"
CACTCT,"1.37 fold enrichment (6-mer frequency, TF over GST control)","1.29 fold enrichment (6-mer frequency, TF over GST control)","1.27 fold enrichment (6-mer frequency, TF over GST control)","1.14 fold enrichment (6-mer frequency, TF over GST control)","1.19 fold enrichment (6-mer frequency, TF over GST control)","1.18 fold enrichment (6-mer frequency, TF over GST control)","1.43 fold enrichment (6-mer frequency, TF over GST control)","1.23 fold enrichment (6-mer frequency, TF over GST control)"
ATTCCC,"1.28 fold enrichment (6-mer frequency, TF over GST control)","1.53 fold enrichment (6-mer frequency, TF over GST control)","1.25 fold enrichment (6-mer frequency, TF over GST control)","1.37 fold enrichment (6-mer frequency, TF over GST control)","1.29 fold enrichment (6-mer frequency, TF over GST control)","1.5 fold enrichment (6-mer frequency, TF over GST control)","1.51 fold enrichment (6-mer frequency, TF over GST control)","1.38 fold enrichment (6-mer frequency, TF over GST control)"
